# An excerpt weighted towards active compounds, which were near 19% of everything screened.
# TDP1 cell noCPT: qHTS for Inhibitors of human tyrosyl-DNA phosphodiesterase 1 (TDP1): qHTS in cells in absence of CPT; DT40 Tdp1-/- hTDP1 cells, no CPT, ATP luminescence, 48 h; Potency, µM (highest dose often 46.2 µM), for the others: at the top dose activity change, negative = growth inhibition, hits mostly inhibitors; AID 686978, 2013; 15% of 420,000 active; also: potency is read from the fitted curve at half-maximal effect; nearly all actives have a fitted effect of over 55% in size
#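 Chicken DT40 Tdp1-/- cells stably complemented with human TDP1 were seeded at 400 cells/well with DMSO in place of 20 nM camptothecin. After compound pinning, cells grew at least 48 hr at 37 °C; viability read by CellTiter-Glo luminescence.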
# TDP1 cell CPT: DT40-hTDP1 cell growth loss with CPT; chicken DT40 Tdp1-/-;hTDP1 cells + 20 nM CPT, ATP luminescence, 48 h; Potency, µM (titrated, usually from 46.2 µM), for the others: top-dose activity change, negative = growth inhibition, actives largely listed as inhibitors; 12% of 420,000 active; also: potency is read from the fitted curve at half-maximal effect; nearly all actives have a fitted effect of over 55% in size
#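 Chicken DT40 Tdp1-/- cells complemented with human TDP1, 400 cells/well, exposed to compounds plus 20 nM camptothecin for at least 48 h at 37 C; viability read as ATP content by CellTiter-Glo luminescence.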
# IL-1B inflam inh: blocks inflammasome-driven IL-1 beta release. activity change, % at 57.5 µM. THP-1 LPS/ATP IL-1B secretion, AlphaLISA, 16 h; hits give low values. AID 743279. 4.7% of 360,000 active; in the data active = activity change below about -50%; inconclusive = mostly about -30% to -49%
#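 Secreted IL-1B measured by AlphaLISA bead assay after 16 h compound exposure of THP-1 cells; compounds (final up to 57.5 uM) added 1 h before LPS (250 ng/mL) and ATP (1.25 mM) stimulation; lower signal means less secretion.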
# HT1080-NT tox: kills 2HG-producing HT-1080-NT fibrosarcoma cells | 1.6% of 360,000 active | HT-1080-NT fibrosarcoma viability, CellTiter-Glo ATP luminescence, 48 h | Potency, µM (top dose mostly 46.1 µM), for inactives: at the highest dose activity, negative = less viability, hits mostly cytotoxic;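 also: NT is the 2HG producing partner of a matched IDH1 knockdown line; potency is read from the fitted curve at half-maximal effect; 0% = DMSO-treated cells and -100% = media-only wells without cells; nearly all actives have a fitted effect of over 55% in size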
#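 Toxicity toward the 2HG-producing NT line was scored as %Activity, normalised to DMSO and no-cell wells, from CellTiter-Glo luminescence after 48 hours' treatment.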
# HT1080 IDH1KD tx: toxicity to HT-1080 IDH1 knockdown cells (counter line). 2% of 360,000 active. HT-1080 IDH1 knockdown viability, ATP luminescence, 48 h. Potency, µM (series often up to 46.1 µM), inactives show top-dose activity, negative = toxicity, hits mostly cytotoxic;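 also: potency is read from the fitted curve at half-maximal effect; 0% = DMSO wells and -100% = cell-free medium wells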
#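 Luminescent ATP read-out (CellTiter-Glo, 10 min at room temperature) after 48 h compound exposure at 37 °C gave viability of IDH1-knockdown HT-1080 cells. Activity was normalised to DMSO and cell-free wells, then fitted as concentration-response curves.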
# The depositor's hits bear a star; ? = inconclusive; nt = no result given; ! = not confirmed by another sample. Unless noted, calls follow the shape of the dose curve; as a rule, active = well fitted curve in the direction sought with a large enough effect; inconclusive = small, poorly fitted or top-dose-only effect, or another doubt; inactive = no such curve, though single readings can be large; an effect the other way counts as inactive or inconclusive. Unless noted, % is scaled to controls: 0 for no effect and ±100 for the full control effect.
SMILES,TDP1 cell noCPT,TDP1 cell CPT,IL-1B inflam inh,HT1080-NT tox,HT1080 IDH1KD tx
Cc1nn(C(C)C(=O)NCCCN2CCCCCC2)c(=O)c2cc3sccc3n12 (centres undefined),16.5%,?,?,4.1%,6.1%
COc1ccc(-c2ccc(C(=O)NCc3ccncc3)c3occc23)c(C)c1,1.84µM*,2.06µM*,-28.9,-29.8%,?
COc1ccc(C(=O)C(C)Oc2cccc(NC(=O)c3cccc([N+](=O)[O-])c3)c2)cc1 (centres undefined),20.6µM*,?,-17.9,4.3%,8.3%
COc1ccc(NC(=O)NC(C)c2c(-n3cccc3)sc3c2CCN(C)C3)c(OC)c1 (centres undefined),23.1µM*,?,nt,nt,nt
C/C(=N\O)c1ccc(OCC(=O)N2CCCCC2)cc1,-7.3%,-3.9%,nt,nt,nt
COc1ccc(OC)c(CCNC(=O)c2ccc3c(c2)N(Cc2ccccc2)CCS3)c1,16.4µM*,23.1µM*,2.1,-14.5%,-10.7%
CCN1CCC(O)(/C=C/c2ccc(C(C)C)cc2)C(C(=O)/C=C/c2ccc(C(C)C)cc2)C1 (centres undefined),23.1µM*,14.6µM*,-116.9*,?,20.6µM*
CCc1cccc(C)c1NC(=O)CSc1nc2ccccc2nc1Cc1ccccc1,16.4µM*,?,nt,nt,nt
Cc1ccc(-c2nnc3ccc(SCC(=O)N4CCc5ccccc54)nn23)cc1,-8.6%,-17.7%,27.1,-7.3%,-1.3%
O=C(COC(=O)CNS(=O)(=O)c1ccccc1)Nc1ccc(Cl)cn1,-0.8%,-0.9%,19.0,15.1%,15.0%
COC(=O)c1ccc(CSc2nnc(CNC(=O)c3ccccc3F)o2)o1,1.3%,-12.2%,-18.2,2.0%,3.8%
COc1ccc(-n2ncc(C(=O)N3CCN(C4CCCCC4)CC3)c2C2CCN(C(=O)OC(C)(C)C)CC2)cc1,20.6µM*,?,nt,nt,nt
O=C(NCCSCc1ccccc1)C1CCN(S(=O)(=O)Cc2ccccc2)CC1,-12.2%,-5.1%,nt,nt,nt
O=[N+]([O-])c1ccc(NCCOc2ccccc2Cl)nc1,-19.7%,-24.1%,-65.6*,-7.4%,-7.8%
Cc1c(NC(=O)N2CCCCCC2)c(=O)n(-c2ccccc2)n1C,-11.9%,-9.3%,-21.2,-1.0%,3.3%
CCN(CC)S(=O)(=O)c1ccc(C(=O)Nc2cc(S(=O)(=O)N3CCOCC3)ccc2N2CCN(C)CC2)cc1,4.5%,7.8%,-29.2,0.4%,2.4%
O=C(c1ccc(N2CCCC2)c([N+](=O)[O-])c1)N1CCc2ccccc2C1,29.1µM*,16.4µM*,?,-7.0%,-11.3%
O=C(CSc1nnc(CNc2ccc(Cl)cc2)o1)Nc1nc2c(s1)CCCC2,?,14.6µM*,-15.6,-16.9%,-26.2%
CCN1C(=O)[C@@H]2[C@@H](c3ccc(-c4ccc(F)cc4)c(OC)c3)N3CCCC[C@@]3(C(=O)OC)[C@@H]2C1=O,16.4µM*,16.4µM*,-18.8,0.0%,19.3%
Cc1ccc(N(CC(=O)Nc2ccc(Br)c(C)c2)S(=O)(=O)c2cccs2)cc1,-28.1%,?,nt,nt,nt
COc1ccccc1N(CC(=O)NC1CCCC1)S(=O)(=O)c1ccc(C)cc1,-22.2%,-20.6%,-8.8,0.5%,1.1%
O=C(NCC1CCCO1)c1ccc2c(=O)n(-c3ccccc3)c(=S)[nH]c2c1 (centres undefined),-16.5%,-6.0%,14.5,16.9%,12.6%
Clc1ccccc1Nc1nc(NCc2ccccc2)nc2ccsc12,9.2µM*,9.2µM*,-28.1,-4.4%,7.1%
CC(C)(C)c1ccc(C(=O)C2CCCN(C(=O)CN3CCCC3=O)C2)cc1 (centres undefined),?,?,39.5,-0.3%,0.3%
O=C1CN(CCN2CC(=O)NC(=O)C2)CC(=O)N1,7.08µM*,7.94µM*,nt,nt,nt
SMILES,TDP1 cell noCPT,TDP1 cell CPT,IL-1B inflam inh,HT1080-NT tox,HT1080 IDH1KD tx
CS(=O)(=O)N1CCCCC1c1cc(C(=O)Nc2cccc3c2CCCC3)no1 (centres undefined),9.2µM*,14.6µM*,-6.4,15.2%,3.7%
CCN(CC)S(=O)(=O)c1ccc(NC(=O)CCNC(=O)c2ccccc2)cc1,?,-5.4%,4.7,-2.9%,-2.9%
CC(C)CC(=O)NC(=S)Nc1ccc(S(=O)(=O)N2CCCC2)cc1,?,?,2.2,-5.6%,8.3%
COc1ccc(NC(=O)c2cccc(N3C(=O)C4C5C=CC(C6CC56)C4C3=O)c2)c(OC)c1 (centres undefined),?,?,-8.1,0.5%,-2.1%
Cc1ccc(NC2CCCN(C(=O)c3ccc(F)cc3)C2)cc1C (centres undefined),?,?,32.2,2.4%,-7.7%
CS(=O)(=O)N1CCC(C(=O)Nc2ccc3c(c2)OCCO3)CC1,-10.5%,-7.9%,0.0,8.3%,2.0%
Cc1ccc(OCC(=O)Nc2ccc3c(c2)nc(CCN2CCN(C)CC2)n3C)cc1,?,?,23.0,-6.7%,12.5%
CCOC(=O)c1sc(NC(=O)CNCc2ccccn2)c(C(=O)OCC)c1C,25.9µM*,?,10.3,-9.3%,-11.3%
CCCC(=O)Nc1ccc(S(=O)(=O)N2CCc3ccccc32)cc1,?,?,16.2,-16.1%,-8.3%
COc1cccc(Nc2nc(C(N)COCc3ccccc3)cs2)n1 (centres undefined),?,?,nt,18.4µM*,?
O=C(C[N+]1(CC#Cc2ccccc2)CCCCC1)c1ccccc1,20.6µM*,16.4µM*,-20.8,1.7%,-7.0%
CCCCC[C@H]1CN(C2CCCCC2)C(=O)[C@@H]1CC(=O)NCc1ccccc1,12.6µM*!,11.2µM*,?,-3.1%,4.3%
COc1cc(/C=C2\SC(=S)N(NC(=O)c3ccccc3O)C2=O)ccc1O,25.9µM*,?,23.2,?,-11.9%
Cc1nc(SCC(=O)Nc2ccc(F)cc2)c(C#N)c(C)c1CC(=O)c1ccc(Br)cc1,?,16.4µM*,15.4,-14.1%,-11.3%
O=C(Nc1ccc(F)cc1F)Nc1csc2ccccc12,23.1µM*,?,-92.3*,?,?
CC(C)OCCCNCC(O)c1ccccc1 (centres undefined),?,-6.0%,-12.0,0.2%,-5.2%
